Calls of active or inactive are those of the source. Calls come from the whole dose curve; as a rule, active = well fitted activation curve with a large enough effect; inconclusive = small, poorly fitted or top-dose-only effect; inactive = no such curve, though single readings can be large or run the other way.
Test: Counterscreen for Identifying a Potential Treatment of Ataxia-Telangiectasia: Hit Validation; for activation: 0% is about no effect
Settings: cell-free AlphaLISA/AlphaScreen artifact counterscreen, PBS only, no cells; series mostly up to 76.9 µM; activation: at the top concentration
Outline: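 Without cells, compounds at up to 76.7 uM final were combined with premixed anti-pKAP1/anti-KAP1 AlphaLISA bead reagents, protease inhibitors and lysis buffer; signal read after 6 hr at 25C to flag assay-platform artifacts.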
Potency is the fitted concentration of half-maximal effect.

Structure (SMILES)	activation	Potency
O=C(c1ccc(F)cc1)N1CCC(c2ccccc2)C1 (centres undefined)	12.3% (inactive)	–
Nc1ccc2ncccc2c1	9.02% (inactive)	–
COC(=O)CCc1c(C)c(C(=O)c2cc(OC)c(OC)c(OC)c2)c2ccccn12	5.74% (inactive)	–
CCC12CN(C(=O)c3ccc([N+](=O)[O-])cc3)CC(CC)(CN(C(=O)c3ccc([N+](=O)[O-])cc3)C1)C2=O	0% (inactive)	–
CCC(C)Nc1nc(N)c([N+](=O)[O-])c(NCCO)n1 (centres undefined)	-7.52% (inactive)	–
O=C(CSc1nnc(CNC(=O)c2ccccc2)o1)NCCc1ccccc1	1.5% (inactive)	–
COc1ccc(-n2c(=S)[nH]c3ccccc3c2=S)cc1	-17.2% (inactive)	–
COc1ccc(C2/C=C\CN(S(=O)(=O)c3ccc4ccccc4c3)CC(=O)N2Cc2ccc(F)cc2)cc1 (centres undefined)	-14.6% (inactive)	–
Cc1ccc(C(=O)c2c(C)oc3c2C(=O)C(=O)c2ccccc2-3)cc1	-38.3% (inactive)	–
Cc1nn(CC(=O)N(C)Cc2ccc(F)cc2)c(C)c1[N+](=O)[O-]	3.01% (inactive)	–
Oc1cccc(NC(=S)N=Nc2c(O)[nH]c3ccccc23)c1	-13.1% (inactive)	–
C=CCN1C(=O)/C(=C/C(=O)OC)S/C1=N\NC(=O)c1ccccc1	-6.92% (inactive)	–
COc1cccc(C2C(C(N)=O)=C(C)Nc3nc(CCCO)nn32)c1 (centres undefined)	9.02% (inactive)	–
Fc1cccc(Cl)c1/C=C/c1cnc2ccccc2n1	-13.1% (inactive)	–
O=C(NC(=O)c1c(F)cccc1F)Nc1ccccc1SC(F)F	9.02% (inactive)	–
COc1ccc(N(C)S(=O)(=O)c2cccc(C(=O)OCC(=O)NCc3ccccc3OC)c2)cc1	-12.8% (inactive)	–
CCOC(=O)C1=C(C)N(c2ccc(OC)cc2)C(=O)/C1=C\c1ccc(O)c(OCC)c1	-32.8% (inactive)	–
Cc1nc(Nc2ccc(Cl)cc2)c2oc3ccccc3c2n1	0% (inactive)	–
CCCCCCCCCn1ccc(=N)cc1	-13.1% (inactive)	–
COC(=O)c1ccncc1C(=O)Nc1ccc(Oc2ncc(C(F)(F)F)cc2Cl)cc1	-5.74% (inactive)	–

Structure (SMILES)	activation	Potency
COc1ccc(C(=O)/C=C/C(=O)N(CC(=O)NC2CCCCC2)Cc2ccccc2)c(O)c1	3.76% (inactive)	–
COc1ccc(C2c3ccc(O)cc3Oc3ncn(CC(C)C)c(=N)c32)cc1 (centres undefined)	-3.76% (inactive)	–
CC1CC(C)CN(C(=O)COC(=O)c2c[nH]c3ccccc23)C1 (centres undefined)	5.38% (inactive)	–
Cc1oc2c(c(C)cc3oc(=O)c(CC(=O)NCC(=O)NCC(=O)O)c(C)c32)c1C	-5.38% (inactive)	–
CC12CCC(C(=O)NNc3ccc([N+](=O)[O-])cc3)(OC1=O)C2(C)C (centres undefined)	0% (inactive)	–
CNC(=S)N(CCO)Cc1cc2cc3c(cc2[nH]c1=O)OCCO3	6.92% (inactive)	–
COc1ccccc1NC(=O)C1CCCN(S(=O)(=O)c2ccc(-n3cnnn3)cc2)C1 (centres undefined)	-3.76% (inactive)	–
COc1cc(/C=N/NC(=O)c2c(C)nc3ccc(Cl)cn23)cc(OC)c1OC	–	58.2 µM (active)
CCn1c2ccccc2c2c3ncc4cccn4c3ccc21	–	41.2 µM (active)
CCCc1nn(C)c(C(=O)Nc2ccc(C(C)(C)C)cc2)c1Cl	7.69% (inactive)	–
O=C(CNCc1cccs1)Nc1ccc(OC(F)(F)F)cc1	0% (inactive)	–
CC(O)[C@H]1CNC(=O)C(=O)N1CC1(c2ccccc2)CC1 (some centres undefined)	4.1% (inactive)	–
N#Cc1c2c(c(-n3cnc4ccccc43)n3c1nc1ccccc13)CCC2	-10.7% (inactive)	–
CCS(=O)(=O)N1Cc2ccccc2CC1C(=O)Nc1cccc(OC)c1 (centres undefined)	-15.4% (inactive)	–
N=c1ccn(Cc2ccc([N+](=O)[O-])cc2)cc1	-6.15% (inactive)	–
CCOc1cccc(/C=C/c2ccc3cccc(O)c3n2)c1OC	-10.7% (inactive)	–
O=C(N/N=C/c1cccc2ccccc12)c1cccnc1	0% (inactive)	–
CNC(=O)c1ccc(-c2cc3onc(-c4ccccc4)c3c(=O)n2C)cc1	-19.2% (inactive)	–
CC1CCCC(C)N1CCCNC(=O)Cn1ncc2c3ccccc3n(C)c2c1=O (centres undefined)	12.8% (inactive)	–

— PubChem BioAssay AID493185 (National Center for Advancing Translational Sciences (NCATS), 2011)
